Measurements as given in the supplement of paper PMC3334620.
The full ranking holds about 33,000 sequences; the median of “E-score (-0.5 to 0.5)” is about -0.01, and the highest 2% start at about 0.26. What follows is part of a selection rich in the highest values, with near analogues and random picks from the rest.

Biological target: Ste12 (UniProt P13574)
Assay: PBM E-score (8-mer binding enrichment) (E-score (-0.5 to 0.5)); higher = stronger / more preferred TF binding
Settings: protein concentration: 200 nM; construct: GST-DNA-binding domain
Method: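 Universal 'all 10-mer' protein binding microarrays (Agilent AMADID 015681) probed with GST-tagged S. cerevisiae TFs (full-length or DBD) made by in vitro transcription/translation (PURExpress), about 100-200 nM. Bound TF was detected with fluorescent anti-GST. Each ungapped 8-mer (which stands for itself and its reverse complement) is scored by the PBM enrichment score (E-score), a modified Wilcoxon-Mann-Whitney statistic from -0.5 to +0.5, computed with the Universal PBM Analysis Suite. Scale: above 0.35 generally sequence-specific binding.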

Sequence of UniProt P13574 (P13574 whole entry): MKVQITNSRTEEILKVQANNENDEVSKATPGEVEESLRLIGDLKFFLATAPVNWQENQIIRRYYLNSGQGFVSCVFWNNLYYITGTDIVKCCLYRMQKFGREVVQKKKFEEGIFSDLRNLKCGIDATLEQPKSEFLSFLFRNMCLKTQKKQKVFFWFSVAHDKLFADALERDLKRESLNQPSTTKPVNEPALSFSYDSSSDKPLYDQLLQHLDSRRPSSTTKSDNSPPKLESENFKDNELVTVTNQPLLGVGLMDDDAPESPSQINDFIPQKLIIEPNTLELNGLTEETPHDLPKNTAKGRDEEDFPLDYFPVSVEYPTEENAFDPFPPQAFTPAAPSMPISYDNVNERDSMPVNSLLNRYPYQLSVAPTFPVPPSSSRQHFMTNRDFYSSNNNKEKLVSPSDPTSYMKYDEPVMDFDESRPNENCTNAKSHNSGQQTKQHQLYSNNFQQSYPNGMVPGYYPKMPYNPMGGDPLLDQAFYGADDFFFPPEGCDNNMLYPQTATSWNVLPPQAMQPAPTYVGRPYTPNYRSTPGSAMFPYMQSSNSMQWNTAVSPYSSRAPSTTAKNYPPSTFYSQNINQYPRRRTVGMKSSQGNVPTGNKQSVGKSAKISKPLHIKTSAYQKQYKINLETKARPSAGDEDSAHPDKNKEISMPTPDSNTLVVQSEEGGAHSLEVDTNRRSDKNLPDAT

Sequence	PBM E-score
AACAAAAA	0.332
ACGTAAAG	0.0191
AAAACACG	0.304
AAACCGCG	0.287
GATTTCAA	0.159
CATTTAAC	0.212
CTGCAAGC	-0.141
GGCGGGAA	0.00719
TCCGCCCA	-0.107
GAGGTAAA	0.334
GAAACGCA	0.323
GTCTCAAA	0.218
GCAAGGGA	-0.0936
CTAAAAAA	0.278
GGCAAAAC	0.133
ATCTGATG	0.109
CAAAGAAA	0.214
AACAAGCC	-0.125
ATTTGAGA	0.126
AAATTTAG	0.169
GACATTAA	0.173
AATAGGGT	0.148
CTAAAACC	0.192
ACCAACCT	0.0089
TGTATCAA	0.392
ATGTGAAA	0.202

Sequence	PBM E-score
AAAACCTT	0.142
AATACAAG	0.302
GTCGCTGA	0.0069
CTGCGCCC	-0.239
GACTGAAA	0.241
GCCCGATA	-0.0773
GCAACAAC	-0.0707
CTAGATCA	-0.22
AAAATTAC	0.188
GTAGAAAC	0.0517
AAAAATAG	0.24
GCCCGCCA	-0.0776
GGCAAGCC	-0.0158
AAATGATT	0.197
AGTGTAGG	0.00693
ACAAAAAG	0.125
GGTTTCAA	0.416
CCCCATTA	-0.193
AACAAATT	0.268
GCTTGTGA	-0.0847
AGCTGTTG	-0.0338
AACAAACC	0.116
AAACCCGA	0.336
CACCATGA	0.0412
AACTCTCC	-0.129
GTTTCAAA	0.47

Sequence	PBM E-score
TTATAAAA	0.268
GACATTTA	-0.0124
CAATCGAA	-0.021
CAAAACGA	0.272
CACCATAA	0.136
CTAATATA	0.0456
GCTTGATA	0.083
GTTTTAAA	0.378
GCGTGACA	0.126
AACAGCCA	-0.019
GTTGAAAC	0.399
ATTAAAAT	0.32
ACGCTAGA	-0.209
CATAAATA	0.268
ATTTTTGA	0.298
AGGGCTTC	-0.0834
CGTTACAC	0.122
ATTGTTAG	0.0697
GTACCGAA	0.0964
CTGGGCAA	-0.0128
TAAACTTA	0.168
ACAACATC	-0.0874
AAACACAA	0.291
GAAACAAA	0.345
CAGGGTTC	-0.0459
CGTTAGGA	0.0933

Sequence	PBM E-score
GTCTAAAA	0.135
GAAAAATA	0.217
GAGTTTGA	0.0997
GAAACACA	0.408
CGTAAAGA	-0.0705
GTAAAAAA	0.217
GACTCCCC	-0.26
GCTTTAAA	0.155
AATTTAAT	0.159
GACATAGA	0.0743
AGGAAACG	-0.105
AAATTCTC	0.105
ACAAATTG	0.177
AGTTTTAC	0.143
AACAAAAG	0.119
ACCGTGAT	0.0763
CTCCACAA	0.00925
AAAACGGC	0.225
ACATCGAA	0.0463
AAATAAAG	0.172
ATCAGCCA	-0.0331
ATTGCTGC	-0.00539
ATTTATTA	0.292
GGATAAGA	0.0906
CCGGTTTC	0.298
CAGAAAAC	0.133

Sequence	PBM E-score
GTGAAAAC	0.0815
AACGTTGG	0.038
CGCTGAAA	0.251
AAAAGAAT	0.266
CAATCTTC	0.144
ATTTGAAA	0.366
GAAACCGC	0.351
ACATGGAC	-0.00801
AAACGATT	0.165
CACTGAAC	0.0627
AACGCTAA	-0.0143
CCCGCGAG	0.119
GATGAAAA	0.281
GTTCACCA	-0.0697
TCTTGACA	-0.0432
GAGGATTA	0.0342
CACCCATA	0.105
ATTTGAAC	0.123
CTGGGGGC	-0.233
CTTTGCAC	-0.0246
AAACACTC	0.288
CGGTTTCC	0.1
AGGATTGC	-0.025
AACAATTA	0.297
CTGAAAGA	0.00814
AAAAAACC	0.234

Sequence	PBM E-score
ACGTAAAA	0.161
AGAAATAA	0.207
CTTCGCTC	-0.224
ATAAAAGG	0.0863
AATGGAGC	-0.0645
CGGGCGTA	-0.0442
ATGAATGA	0.192
GTTATAAA	0.218
ACCGCACC	0.0603
CGAAAAAC	0.0959
ATCAAAAA	0.316
GATTTATA	0.182
AGGCGGGC	0.0738
GGCTCACC	-0.244
TAATTTAA	0.3
GAAATTAC	0.176
CACTTATG	0.00871
ACCTACCT	0.0101
GGCAAGAA	0.0412
CAAAATAC	0.115
GAACCCGA	-0.0553
CATGGGAA	-0.0149
CTATGAAA	0.211
AATTTATG	0.205
ACGATTGA	0.158
CAGTTACA	0.0929

Sequence	PBM E-score
CATTTATA	0.189
GAGAAAAA	0.147
ATGCACAG	-0.111
CAATATTA	0.176
GCCCCCAA	-0.0804
CTAACGAA	0.11
CACATAGA	-0.0651
AAACTTTG	0.217
ACATGCAT	0.0142
AGGGAGGC	-0.122
GATCTGAA	0.0323
CTCAACGC	-0.0089
AGCCTCGC	-0.155
TCTTTTAA	0.142
ATGTAAAA	0.349
ACGCTTGG	-0.293
CGTAACAA	0.293
CTGTATCA	0.207
ATAGAAAC	0.189
ATGTTGTA	-0.00602
AATCAACA	0.29
